Assay [1] in a line: NCI Yeast Anticancer Drug Screen. Data for the rad50 strain (AID 155).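 Further: 0% = growth of vehicle-only cultures of the same strain.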 The following applies: S. cerevisiae rad50 strain growth inhibition; at 50.0 µM; hits give high values. Summed up: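 Compounds were tested on a yeast strain with an engineered DNA damage repair alteration; the reported value is growth inhibition normalised to vehicle treatment.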
Assay [2] can be described thus: NCI Yeast Anticancer Drug Screen. Data for the mec2-1 strain (AID 157). The following applies: S. cerevisiae mec2-1 strain, at 50.0 µM, hits give high values. Summed up: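 Vehicle-treated cultures served as reference for growth inhibition of compound-exposed mec2-1 yeast.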
A short description of assay [3]: NCI Yeast Anticancer Drug Screen. Data for the sgs1 mgt1 strain (AID 161).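 Further: 0% = growth of cultures given vehicle only.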 The following applies: S. cerevisiae sgs1 mgt1 strain, at 50.0 µM, hits give high values. In a few lines:
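Mutant yeast exposed to compound; growth scored against vehicle-only wells.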

A short description of assay [4]: NCI Yeast Anticancer Drug Screen. Data for the cln2 rad14 strain (AID 165).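 Further: 0% = growth equal to vehicle treated cultures.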 The settings on record: S. cerevisiae cln2 rad14 strain, at 50.0 µM, hits give high values. Summed up: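 Each compound was tested on cln2 rad14 yeast. Inhibition of growth was calculated against vehicle-exposed controls.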
Assay [5] is described as follows: NCI Yeast Anticancer Drug Screen. Data for the bub3 strain (AID 167). The settings on record: S. cerevisiae bub3 mutant strain, at 50.0 µM, hits give high values. Summed up: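 Growth of a checkpoint-deficient yeast mutant is measured after compound exposure. Values represent inhibition relative to vehicle.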
Assay [6] is described as follows: NCI Yeast Anticancer Drug Screen. Data for the mlh1 rad18 strain (AID 175). The settings on record: S. cerevisiae mlh1 rad18 strain growth inhibition; at 50.0 µM; hits give high values. Summed up:
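Vehicle-treated cultures served as the reference for growth inhibition in a yeast strain carrying DNA damage repair alterations exposed to each compound.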

This is part of a sample that, as a whole, favours compounds with a hit. Of some 79,000 tested, about 15% had one in any assay. Values without a mark were called inactive. Calls of active or inactive are those of the source. No stated cut-off is given here; in the data, active means growth inhibition above about 70%; inactive means the rest.

Turning to `NC(=O)CCCCCCCCCCBr`, the growth inhibition in assay [1] was 15.6%; in assay [2], 21.2%; in assay [3], 8.85%; in assay [4], 20.2%; in assay [5], 22.8%; in assay [6], 42.3%.

In the case of `CCCC(N)S(=O)(=O)O` (stereo unspecified), the growth inhibition in assay [1] was -25.6%; in assay [2], -10.6%; in assay [3] it was -23.9%; in assay [4] it was -14.1%; in assay [5], 6.1%; in assay [6], -11.2%.

For `Cc1cc2c(=O)cc(-c3ccc(F)cc3)oc2c(C(=O)O)c1C`, the growth inhibition was -19.1% in assay [1]; -1.1% in assay [2]; -5.6% in assay [3]; 17.4% in assay [4]; -4.4% in assay [5]; 33.3% in assay [6].

Take `CCCCI(O)OS(=O)(=O)c1ccc(C)cc1`: the growth inhibition in assay [1] was 5.65%; in assay [2], 3.1%; in assay [3], -2.85%; in assay [4], -7.7%; in assay [5], -3.9%; in assay [6] it was -32.6%.

For `CCOC(=O)c1[nH]c2ccsc2c1C[N+]1(C)CCCCC1`, the growth inhibition in assay [1] is 38.1%; in assay [2] it was 5.8%; in assay [3], 36.9%; in assay [4] it was -3.7%; in assay [5], -0.85%; in assay [6], 16.3%.

In the case of `O=C1c2cccnc2-c2nccc3c2c1nc1ccccc13`, the growth inhibition in assay [1] was 90.3% (active); in assay [2], 92.8% (active); in assay [3], 91% (active); in assay [4] it was 91.4% (active); in assay [5], 91.5% (active); in assay [6], 90.7% (active).

Turning to `O=C(O)C(=O)/C=C(\O)c1ccc(Br)cc1`, the growth inhibition in assay [1] is 32.3%; in assay [2], 11.8%; in assay [3], 3.7%; in assay [4] it was -12.1%; in assay [5] it was 36.4%; in assay [6], 30.1%.

On to `COc1ccc(C(=O)N/N=C/c2cccc3ccccc23)cc1`, for which the growth inhibition in assay [1] was -3%; in assay [2] it was 36.5%; in assay [3], 13%; in assay [4] it was -23.1%; in assay [5], 43.8%; in assay [6], 33.6%.

`Cc1cccc(C)c1N=Nc1sc(N)nc1C`: the growth inhibition is 20.4% in assay [1]; 10.6% in assay [2]; 6.65% in assay [3]; -29.9% in assay [4]; -9.65% in assay [5]; 22.9% in assay [6].

Regarding `CCCCOC(=O)c1cccc2c1-c1ccccc1C2=O`, the growth inhibition in assay [1] was 9.75%; in assay [2] it was -6.55%; in assay [3], -2%; in assay [4] it was -14.9%; in assay [5], 13.8%; in assay [6], -0.7%.

With `S=c1[nH]n(-c2ccccc2)c(=S)s1`, the growth inhibition in assay [1] was -28.7%; in assay [2], -41.1%; in assay [3] it was -4.95%; in assay [4] it was -1.15%; in assay [5], 15.3%; in assay [6], -22.6%.

Consider `CC(C)CC([N+](C)(C)C)P(=O)([O-])O` (stereo unspecified), for which the growth inhibition in assay [1] is -4.4%; in assay [2], 1.6%; in assay [3], -4.7%; in assay [4], -9.2%; in assay [5], 20.9%; in assay [6], -3.5%.

Consider `CCC(=O)C(=O)C1CCCCC1=O` (stereo unspecified), for which the growth inhibition in assay [1] is -2.4%; in assay [2] it was -3.8%; in assay [3] it was -2.5%; in assay [4], -9.05%; in assay [5], -17.6%; in assay [6], -0.05%.

For the compound `O=C(CC(=O)N1N=C(n2ccc3ccccc32)CC1c1ccccc1)Nc1cccc(Cl)c1` (stereo unspecified), the growth inhibition is -35.5% in assay [1]; -15.3% in assay [2]; -11.8% in assay [3]; 12.1% in assay [4]; -3.5% in assay [5]; -5.85% in assay [6].

As for `OC(CI)C1OCOC(CI)C1O` (stereo unspecified), the growth inhibition in assay [1] was -11.7%; in assay [2], 3.65%; in assay [3] it was 10.7%; in assay [4] it was -26.5%; in assay [5] it was -3.75%; in assay [6], 16.4%.

Regarding `Cc1[nH]c(=O)[nH]c(=O)c1/C=C/C(=O)NC(CO)CS(=O)C(C)C` (stereo unspecified), the growth inhibition in assay [1] was 83.2% (active); in assay [2], 63.5%; in assay [3], 95.4% (active); in assay [4], 64.7%; in assay [5], 79.7% (active); in assay [6] it was 85.7% (active).

With `Cc1cc(NS(=O)(=O)c2ccc(Nc3c4ccccc4nc4c(C(=O)NCCN(C)C)cccc34)cc2)no1`, the growth inhibition in assay [1] is -37.8%; in assay [2], 3.4%; in assay [3] it was -41.5%; in assay [4], 11.9%; in assay [5], -22.7%; in assay [6] it was -14.6%.

Regarding `Cc1cnc2[nH]c(-c3ccc(Cl)cc3)cc(=O)c2c1`, the growth inhibition is -5.65% in assay [1]; -21.6% in assay [2]; -31.9% in assay [3]; -31.4% in assay [4]; -32% in assay [5]; -52.1% in assay [6].

On to `Cc1ccc(C2=C(c3ccc(C)cc3)CS(=O)(=O)C2)cc1`, for which the growth inhibition is 22.2% in assay [1]; -5.55% in assay [2]; -0.4% in assay [3]; -6% in assay [4]; -18.8% in assay [5]; -26.1% in assay [6].

In the case of `CCCc1cc2c(cc1CSc1ccccc1C(=O)O)OCO2`, the growth inhibition was -13.6% in assay [1]; -8.75% in assay [2]; -1.9% in assay [3]; -84.7% in assay [4]; -7.6% in assay [5]; -12.4% in assay [6].

Take `CCOCCC12CCCCC1C/C(=N/OC(C)=O)c1ccccc12` (stereo unspecified): the growth inhibition in assay [1] was 9.3%; in assay [2], -5.95%; in assay [3] it was -0.45%; in assay [4], 1.2%; in assay [5], 15.7%; in assay [6] it was 35.8%.

(Values after PubChem BioAssay (NCI).)
